# Records with an inconclusive call do not appear. Active and inactive are the calls of the source. Calls follow the shape of the dose curve; as a rule, active = well fitted cell-killing curve with a large enough effect; inconclusive = small, poorly fitted or top-dose-only effect, or effect the other way, or another doubt; inactive = no such curve, though single readings can be large or run the other way.
# Test: Identifying Small Molecule Inhibitors of Pancreatic Cancer Stem Cells (A2780, Spheroid) (AID 1259357);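 also: spheroids pre-formed over 14 days in stem cell medium on hydrogel; compound exposure lasted 48 h before the ATP luminescence read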
# Details: Potency: A2780 spheroid viability; series mostly up to 46.1 µM
# Description: Progenitor-like cancer cells, often referred to as cancer stem cells (CSC), are believed to be the drivers of therapeutic resistance and rapid recurrence. CSCs are postulated to reside in specific niches characterized by low oxygen tension, limited nutrient supply, and high redox load. Selectively targeting CSC, alone or in combination with cytotoxic agents, as a means to produce durable remissions is an appealing concept. Modeling these cells in in vitro setting is an important step in finding new therapies and/or targets. Multiple reports highlight that forcing cells in culture into 3-dimensionaly architectures (spheroids) re-establishes key progenitor-like transcriptional signatures. Pancreatic cancer is among the diseases with the most dismal outlook which is driven, largely, by recurance following front-line therapies. […] In hopes of deriving new insight into the targeting of these pancreatic CSCs we examined three established pancreatic cancer cell lines in cytotoxicity assays versus a collection of approved and investigational drugs. Importantly, we screened these lines as traditional monolayer (2D) and spheroid (3D) formats to gain an appreciation of agents with differential activity.
# Multicellular tumor spheroids from Panc1, MiaPaCa-2, and the primary low-passage tissue culture line SB.06 were seeded in stem cell media (SCM) in nonadherent 6-well plates coated with hydrogel (Corning Life Sciences, Chelmsford, Mass) and pancreatic spheres generated for 14 days before screening. Cells were seeded into 1536-well solid-bottom white tissue culture treated Greiner Bio One Plates (789173-F) using a MultiDrop Combi (Thermofisher Scientific) dispenser and a small sterile cassette. One column was media alone to be used as a :"no cells" control. The plates were then covered with sterilized stainless steel gasketed lids from Kalypsys. After allowing cells to attach for 4 hours, 23 nL of test compound or control (negative control DMSO and positive control 9.2 uM Bortezomib-final) were added from a 1536-well polypropylene compound source plate to each well using a 1536 head pin tool from Kalypsys. Cells were then incubated for 48 hours at 37C, 95% relative humidity and 5% CO2. After 48 hours, plates were removed from the incubator and 3 uL of CellTiter-Glo (Promega) was added using an Aurora Flying Reagent Dispenser Bioraptor. Plates were incubated at room temperature for 10 minutes prior to reading the luminescence on the Viewlux (PerkinElmer). The relative luciferase units are used to calculate the percent activity using the activity of DMSO in the cells and no cells columns for normalization of no inhibition and full inhibition respectively.
# Potency is read from the fitted curve at half-maximal effect.
row,SMILES,Potency
1,CC1(C)CCC(c2ccc(Cl)cc2)=C(CN2CCN(c3ccc(C(=O)NS(=O)(=O)c4ccc(N[C@H](CCN5CCOCC5)CSc5ccccc5)c(S(=O)(=O)C(F)(F)F)c4)cc3)CC2)C1,20.9 µM (active)
2,c1ccc2c(CCNc3ccc(Nc4ccncc4)cc3)c[nH]c2c1,inactive
3,CC(=O)c1c(C)c2cnc(Nc3ccc(N4CCNCC4)cn3)nc2n(C2CCCC2)c1=O,inactive
4,COc1cccc2nc(-c3cccs3)nc(NN3C(=O)C=C(C)C3=O)c12,0.662 µM (active)
5,COC(=O)[C@]12CCC(C)(C)C[C@@H]1[C@@H]1C(=O)C=C3[C@@]4(C)C=C(C#N)C(=O)C(C)(C)[C@@H]4CC[C@@]3(C)[C@]1(C)CC2,1.32 µM (active)
6,C[C@@H](Oc1cc(-n2cnc3ccc(CN4CCN(C)CC4)cc32)sc1C(N)=O)c1ccccc1C(F)(F)F,inactive
7,CC(=O)OCC(=O)[C@@]1(O)[C@H](C)C[C@H]2[C@@H]3C=C(C)C4=Cc5c(cnn5-c5ccccc5)C[C@]4(C)[C@@H]3[C@@H](O)C[C@@]21C,inactive
8,O=C(Nc1cc(C(F)(F)F)cc(C(F)(F)F)c1)c1cc(Cl)ccc1O,0.526 µM (active)
9,Nc1ccc(C(=O)c2cc3c(ccc4ccccc43)[nH]2)cc1,2.09 µM (active)
10,Cc1nc2cnc3ccc(C#Cc4cccnc4)cc3c2n1-c1ccc(C(C)(C)C#N)cc1,1.87 µM (active)
11,C[C@]1(CO)CN(c2cc(C(=O)Nc3ccc4c(c3)-c3c(c(C(N)=O)nn3-c3ccc(F)cc3)CC4)c(Cl)cn2)C[C@@]1(C)CO,inactive
12,C1=CCOCc2cc(ccc2OCCN2CCCC2)Nc2nccc(n2)-c2cccc(c2)OCC1,3.32 µM (active)
13,CC(=O)OCCN1C(=O)c2c(C)nc3ccc(S(=O)(=O)N4CCOCC4)cc3c2C1=O,inactive
14,O=C(C=Cc1cccnc1)NCCCCC1CCN(C(=O)c2ccccc2)CC1,inactive
15,CC1=C(CO)C(=O)O[C@@H]([C@@H](C)[C@H]2CC[C@H]3[C@@H]4C[C@H]5O[C@]56[C@@H](O)C=CC(=O)[C@]6(C)[C@@H]4CC[C@]23C)C1,0.935 µM (active)
16,C[C@@]12O[C@@H](C[C@]1(O)CO)n1c3ccccc3c3c4c(c5c6ccccc6n2c5c31)CNC4=O,23.5 µM (active)
17,CC[C@@H]1C(=O)N(C)c2cnc(Nc3ccc(C(=O)NC4CCC(N5CCN(CC6CC6)CC5)CC4)cc3OC)nc2N1C(C)C (some centres not stated),inactive
18,C=CC(=O)Nc1cc2c(Nc3ccc(F)c(Cl)c3)ncnc2cc1OCCCN1CCOCC1,23.5 µM (active)
19,Nc1cc(C(F)(F)F)c(-c2cc(N3CCOCC3)nc(N3CCOCC3)n2)cn1,1.48 µM (active)

row,SMILES,Potency
1,COCCn1c2c([n+](Cc3cnccn3)c1C)C(=O)c1ccccc1C2=O,0.0132 µM (active)
2,C=CC(=O)Nc1cc2c(Nc3ccc(F)c(Cl)c3)ncnc2cc1C#CC(C)(C)N1CCN(C)CC1,16.6 µM (active)
3,Cc1ccc(C(=O)Nc2ccc(CN3CCN(C)CC3)c(C(F)(F)F)c2)cc1C#Cc1cnc2cccnn12,14.8 µM (active)
4,N#CCNC(=O)c1ccc(-c2ccnc(Nc3ccc(N4CCOCC4)cc3)n2)cc1,20.9 µM (active)
5,Cc1cnc(-c2cnc(NCCNc3ccc(C#N)cn3)nc2-c2ccc(Cl)cc2Cl)[nH]1,inactive
6,CN(c1ncccc1CNc1nc(Nc2ccc3c(c2)CC(=O)N3)ncc1C(F)(F)F)S(C)(=O)=O,5.26 µM (active)
7,CC(C)c1ccc(Cn2ccc3c4c(N)nc(NC5CC5)nc4ccc32)cc1,14.8 µM (active)
8,CC[C@H](CO)Nc1nc(NCc2ccccc2)c2ncn(C(C)C)c2n1,20.9 µM (active)
9,COc1cc(=C2C=c3ccccc3=N2)[nH]c1=Cc1[nH]c(C)cc1C,20.9 µM (active)
10,CN(C)CCCN=c1c2ccccc2n(C)c2[nH]c(=O)n(C)c(=O)c12,inactive
11,Nc1nc(Nc2ccc(S(N)(=O)=O)cc2)nn1C(=O)c1c(F)cccc1F,4.18 µM (active)
12,CN1CC[C@@H](c2c(O)cc(O)c3c(=O)cc(-c4ccccc4Cl)oc23)[C@@H](O)C1,0.0743 µM (active)
13,C=CC(=O)N1CCC[C@@H](n2nc(-c3ccc(Oc4ccccc4)cc3)c3c(N)ncnc32)C1,inactive
14,CC[C@@H]1C(=O)N(C)c2cnc(Nc3ccc(C(=O)NC4CCN(C)CC4)cc3OC)nc2N1C1CCCC1,inactive
15,CC1(C)OC2=C(C(=O)c3ccccc3C2=O)[C@H](NCc2ccccc2)[C@H]1O,14.8 µM (active)
16,O=C(C=Cc1c(C(=O)O)[nH]c2cc(Cl)cc(Cl)c12)Nc1ccccc1,inactive
17,Cc1cc(Nc2cc(NC(=O)c3c(Cl)cccc3Cl)ccn2)nc(N)n1,20.9 µM (active)
18,NC(=O)Nc1cc(-c2cccc(F)c2)sc1C(=O)N[C@H]1CCCNC1,18.7 µM (active)

# — PubChem BioAssay (NCATS)
